# According to PubChem BioAssay (NCATS):
# Records with an inconclusive call do not appear. Entries that show only a call come without a potency. The source made the active and inactive calls. Unless noted, calls follow the shape of the dose curve; as a rule, active = well fitted curve in the direction sought with a large enough effect; inconclusive = small, poorly fitted or top-dose-only effect, or another doubt; inactive = no such curve, though single readings can be large; an effect the other way counts as inactive or inconclusive.
# Tests used:
# [1] = target: Calcium and integrin-binding protein 1 (Homo sapiens) (UniProt Q99828); test: Primary qHTS for Identification of Calcium Integrin Binding Protein 1 (CIB1) Competitor (AID 1508620);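 also: GST tagged CIB1 binding a fluorescein labelled alphaIIb integrin peptide tracer; top concentration of the series differs between compounds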
# Summary of the method: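 Fluorescence polarization competition: CIB1-GST (1 uM final) preincubated with compound 15 min at room temperature, then FITC-labeled alphaIIb peptide (100 nM final) added for another 15 min. Polarization read at Ex 480/Em 540.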
# [2] = target: N-terminal Xaa-Pro-Lys N-methyltransferase 1 (Homo sapiens) (UniProt Q9BV86); test: Confirmatory qHTS for Inhibitors of N-terminal methyltransferase 1 (NTMT1): MTaseGlo Assay (AID 1645874); also: nearly all actives have a fitted effect of over 65% in size; also: potency is read from the fitted curve at half-maximal effect;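 as to activity change, negative = inhibition: luminescence from SAH made as NTMT1 methylates SPKRIA peptide using SAM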
# Summary of the method: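 Inhibition was derived from luminescence after SAH-to-ATP conversion, scaled between no-enzyme and DMSO wells, then fitted by 4-parameter Hill. Conditions: 125 nM NTMT1, 100 uM SAM, 1 uM SPKRIA, 30 min RT.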
# [3] = target: Lysosomal acid glucosylceramidase (Homo sapiens) (UniProt P04062); test: Glucocerebrosidase-p2 (AID 348; in the data active = potency below about 10 µM; also: potency is read from the fitted curve at half-maximal effect); conditions: purified GBA, blue fluorogenic substrate, 40 min
# Summary of the method: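 Normal human glucocerebrosidase (0.2 nM) with blue fluorogenic substrate (80 uM final) in citrate/phosphate pH 5.9 with 10mM sodium taurocholate, 0.01% tween-20; 40 min RT, NaOH/glycine stop; fluorescence Ex 365/Em 440; AC50 from a titration from 0.6 nM upwards.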
# [4] = NFAT Signaling Pathway (AID 444; active = well fitted curve in either direction with a large enough effect, not every such curve was filed as active;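 also: carbachol stimulus at about its EC50 of 1 µM final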); conditions: Jurkat NFAT-bla M1, carbachol, beta-lactamase ratio, 5 h; at 7.69 µM (top of the series) unless noted
# Summary of the method: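 Jurkat cells carrying an NFAT-driven β-lactamase reporter and co-transfected muscarinic M1 receptor were treated with compound plus carbachol (1 uM final, an EC50 level) for 5 h at 37 °C. CCF4 loading followed for 1 h at RT; 460/530 nm ratio gave %activity.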
# [5] = target: Glucocorticoid receptor (Homo sapiens) (UniProt P04150); test: GR-GFP Redistribution (AID 450;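 active = compounds whose dose series gives a full or clear partial fitted curve of increased nuclear translocation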; also: potency is read from the fitted curve at half-maximal effect); conditions: U2OS GR-GFP nuclear translocation, laser cytometry, 2 h
# [6] = target: Mitogen-activated protein kinase 10 (Mus musculus) (UniProt Q61831); test: JNK3 AlphaScreen Assay (AID 530; active = well fitted curve in either direction with a large enough effect, not every such curve was filed as active;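 also: kinase came from lysate of stimulated human HepG2 cells; signal reports phosphorylation of biotinylated GST-cJun 1-79 at Ser73 with 10 µM ATP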)
# Summary of the method: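 Biotinylated GST-cJun(1-79) served as substrate for JNK3 in HepG2 lysates stimulated with IL-1beta and TNF-alpha. ATP was 10 uM final, pH 7.6. Ser73 phosphorylation was quantified by AlphaScreen (680 nm excitation).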
# [7] = target: 3',5'-cyclic-AMP phosphodiesterase 4B (Homo sapiens) (UniProt Q07343); test: qHTS Assay for Inhibitors of PDE-IV (AID 607; active = well fitted activation curve with a large enough effect in the main read-out, with a control signal flat, not every such curve was filed as active)
# Summary of the method: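 HEK293 ACTOne cells with CNG channel (1000/well), endogenous PDE4; membrane potential dye, compounds up to 22.9 uM final. Fluorescence Ex 535/Em 590; RO 20-1724 (100 uM final) as reference.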
# [8] = target: Cytochrome P450 3A4 (Homo sapiens) (UniProt P08684); test: qHTS Assay for Activators of Cytochrome P450 3A4 (AID 885); also: nearly all actives have a fitted effect of over 65% in size
# Summary of the method: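 Human CYP3A4 dealkylates Luciferin-PPXE to luciferin, which luciferase detection converts to light. Substrate was at its KM (25uM), buffer 200mM KPO4, reaction 60 min at RT.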
# [9] = target: Dual specificity protein kinase CLK4 (Homo sapiens) (UniProt Q9HAZ1); test: qHTS Assay for Inhibitors of CDC-like Kinase 4 (Kinase-Glo Assay) (AID 1770); also: potency is read from the fitted curve at half-maximal effect; nearly all actives have a fitted effect of over 65% in size
# Summary of the method: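 Clk4 25 nM, RS peptide 100 uM, ATP 1 uM, pH 7.5 Tris, 10 mM MgCl2, 2.5 mM DTT; 4.5 h RT; ATP depletion read by Kinase-Glo luminescence.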
# [10] = target: Dual specificity protein kinase CLK4 (Homo sapiens) (UniProt Q9HAZ1); test: qHTS Assay for Inhibitors of CDC-like Kinase 4 (ADP-Glo Assay) (AID 1771); also: potency is read from the fitted curve at half-maximal effect; nearly all actives have a fitted effect of over 70% in size
# Summary of the method: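 25 nM Clk4, 100 uM RS peptide, 1 uM ATP (final); 2 mM MgCl2, 0.5 mM EGTA, 2.5 mM DTT, 0.01% Triton X-100; 1 hr RT. ADP-Glo readout: ATP depletion 45 min, conversion/luciferase 30 min, luminescence.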
# [11] = target: Dual specificity protein kinase CLK4 (Homo sapiens) (UniProt Q9HAZ1); test: qHTS Assay for Inhibitors of CDC-like Kinase 4 (ADP-FP Assay) (AID 1795); also: potency is read from the fitted curve at half-maximal effect; nearly all actives have a fitted effect of over 60% in size
# Summary of the method: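 Kinase activity was followed as ADP output, converted from fluorescence polarization with a calibration curve. Reactions ran one hour at low ATP (1 uM) with RS peptide substrate.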
# [12] = target: Ubiquitin carboxyl-terminal hydrolase 1 (Homo sapiens) (UniProt O94782); test: Inhibitors of USP1/UAF1: Pilot qHTS (AID 504865);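 also: rhodamine fluorescence freed from ubiquitin-rhodamine substrate followed over time; top concentration of the series differs between compounds; nearly all actives have a fitted effect of over 35% in size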
# Summary of the method: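 Enzyme-free wells gave the negative control, while test wells held 1nM USP1/UAF1 preincubated with compound for 15 min at room temperature. Ub-Rho at 150nM final started the reaction, and fluorescence at 480/540 nm was recorded kinetically.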
# [13] = Primary qHTS for small molecule stabilizers of the endoplasmic reticulum resident proteome: Secreted ER Calcium Modulated Protein (SERCaMP) assay (AID 1508630)
# Summary of the method: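 The SH-SY5Y reporter protocol was run at 3 concentrations up to 38.3 uM (primary) or 11 concentrations (follow-up): 16 h compound, 100 nM thapsigargin for 4 h, then extracellular luciferase luminescence.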
# [14] = qHTS for Inhibitors of Ubiquitin-specific Protease USP2a Using CHOP2 as the Reporter: K633 Counterscreen (AID 652168)
# Summary of the method: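 Detection-system control: fluorescence of K48-linked DiUb-4IQF substrate (100 nM as added) tracked over time, Ex 525/Em 598, with pinned compounds and no enzyme, in pH 8 Tris buffer containing beta-mercaptoethanol and 0.05% Chaps.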
# [15] = qHTS for Inhibitors of Ubiquitin-specific Protease USP2a Using CHOP2 as the Reporter: Cytotox Assay (AID 652170); also: potency is read from the fitted curve at half-maximal effect; nearly all actives have a fitted effect of over 70% in size
# Summary of the method: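 Cytotoxicity read as ATP luminescence (CellTiter-Glo) after 72 hr compound treatment at 37 deg C. Cells: HCT116, 600/well in DMEM plus 10% FBS. Normalization between DMSO-treated cells and cell-free wells.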
# [16] = Primary qHTS for inhibitors of nuclear receptor binding SET domain protein 2 (NSD2) in an isogenic RCH-ACV NSD2 p.E1099K mutant (9B) (AID 1645876); also: potency is read from the fitted curve at half-maximal effect; nearly all actives have a fitted effect of over 70% in size
# [17] = Primary qHTS for inhibitors of nuclear receptor binding SET domain protein 2 (NSD2) in an RCH-ACV wild type WT cells (2C) (AID 1645877); also: potency is read from the fitted curve at half-maximal effect; nearly all actives have a fitted effect of over 70% in size
# [18] = qHTS drug screen for cell cycle checkpoint inhibitors in PARPi-resistant BRCA-mutant ovarian cancer cell lines. (AID 1963452; calls by dose curve); conditions: PEO1/OlaR viability, CellTiter-Glo luminescence, 96 h, stronger effect = lower value
# Summary of the method: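 PEO1, PEO4 and PEO1/OlaR ovarian cancer cells, 600 per well, exposed 96 h at 37C to a dilution series. Viability read by CellTiter-Glo luminescence, normalized to DMSO and empty wells; activity summarized as Z-AUC.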
# [19] = target: Rap guanine nucleotide exchange factor 3 (Homo sapiens) (UniProt O95398); test: Confirmatory qHTS for agonist of cAMP-regulated guanine nucleotide exchange factor 3 (EPAC1) (AID 1645881);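 also: EPAC1 catalysed release of BODIPY-GDP from Rap1B seen as fluorescence loss; nearly all actives have a fitted effect of over 75% in size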
# [20] = target: Rap guanine nucleotide exchange factor 4 (Homo sapiens) (UniProt Q8WZA2); test: Confirmatory qHTS for agonist of cAMP-regulated guanine nucleotide exchange factor 4 (EPAC2) (AID 1645884);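 also: nucleotide exchange releases bodipy-GDP from Rap1 and this lowers its fluorescence; nearly all actives have a fitted effect of over 65% in size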
# [21] = target: Rap guanine nucleotide exchange factor 4 (Homo sapiens) (UniProt Q8WZA2); test: Confirmatory qHTS for antagonist of cAMP-regulated guanine nucleotide exchange factor 4 (EPAC2) (AID 1645885); also: nearly all actives have a fitted effect of over 25% in size
# [22] = target: Rap guanine nucleotide exchange factor 3 (Homo sapiens) (UniProt O95398); test: Counterscreen qHTS for antagonist of cAMP-regulated guanine nucleotide exchange factor 3 (EPAC1) (AID 1645888);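 also: fluorescence loss as bound BODIPY-GDP is released from Rap1B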
# Summary of the method: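 Measured: fluorescence of BODIPY-GDP bound to Rap1B, which falls as exchange proceeds. Conditions include 50 uM competing GDP, 5 and 30 min reads, and a later cAMP challenge for antagonist detection.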
# Calcium and integrin-binding protein 1 (Homo sapiens), sequence (Q99828 whole entry, looked up): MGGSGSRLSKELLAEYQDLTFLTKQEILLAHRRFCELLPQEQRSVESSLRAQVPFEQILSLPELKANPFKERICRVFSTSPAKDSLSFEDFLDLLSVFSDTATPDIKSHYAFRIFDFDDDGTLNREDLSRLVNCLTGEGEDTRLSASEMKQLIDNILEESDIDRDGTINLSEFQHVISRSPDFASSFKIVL
# Dual specificity protein kinase CLK4 (Homo sapiens), sequence (Q9HAZ1 whole entry, looked up): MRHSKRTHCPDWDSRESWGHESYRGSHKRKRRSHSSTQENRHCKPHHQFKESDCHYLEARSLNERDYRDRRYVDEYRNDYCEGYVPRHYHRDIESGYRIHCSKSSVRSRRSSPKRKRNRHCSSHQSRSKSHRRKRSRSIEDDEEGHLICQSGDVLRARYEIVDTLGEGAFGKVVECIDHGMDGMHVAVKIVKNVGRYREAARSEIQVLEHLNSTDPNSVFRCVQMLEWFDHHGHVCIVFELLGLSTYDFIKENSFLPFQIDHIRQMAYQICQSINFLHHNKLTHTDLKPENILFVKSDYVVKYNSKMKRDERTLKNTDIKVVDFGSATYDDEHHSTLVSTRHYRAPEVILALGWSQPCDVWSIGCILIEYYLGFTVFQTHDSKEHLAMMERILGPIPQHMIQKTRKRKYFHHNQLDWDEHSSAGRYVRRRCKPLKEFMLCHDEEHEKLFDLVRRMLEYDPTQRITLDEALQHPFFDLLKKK
# N-terminal Xaa-Pro-Lys N-methyltransferase 1 (Homo sapiens), sequence (Q9BV86 whole entry, looked up): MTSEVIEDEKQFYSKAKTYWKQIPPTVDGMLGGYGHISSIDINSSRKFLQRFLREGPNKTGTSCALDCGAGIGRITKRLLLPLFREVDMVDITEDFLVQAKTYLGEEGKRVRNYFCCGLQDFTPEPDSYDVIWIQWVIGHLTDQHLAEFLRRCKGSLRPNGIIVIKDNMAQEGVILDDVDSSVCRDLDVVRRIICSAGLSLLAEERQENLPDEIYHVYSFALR
# Rap guanine nucleotide exchange factor 4 (Homo sapiens), sequence (Q8WZA2 whole entry, looked up): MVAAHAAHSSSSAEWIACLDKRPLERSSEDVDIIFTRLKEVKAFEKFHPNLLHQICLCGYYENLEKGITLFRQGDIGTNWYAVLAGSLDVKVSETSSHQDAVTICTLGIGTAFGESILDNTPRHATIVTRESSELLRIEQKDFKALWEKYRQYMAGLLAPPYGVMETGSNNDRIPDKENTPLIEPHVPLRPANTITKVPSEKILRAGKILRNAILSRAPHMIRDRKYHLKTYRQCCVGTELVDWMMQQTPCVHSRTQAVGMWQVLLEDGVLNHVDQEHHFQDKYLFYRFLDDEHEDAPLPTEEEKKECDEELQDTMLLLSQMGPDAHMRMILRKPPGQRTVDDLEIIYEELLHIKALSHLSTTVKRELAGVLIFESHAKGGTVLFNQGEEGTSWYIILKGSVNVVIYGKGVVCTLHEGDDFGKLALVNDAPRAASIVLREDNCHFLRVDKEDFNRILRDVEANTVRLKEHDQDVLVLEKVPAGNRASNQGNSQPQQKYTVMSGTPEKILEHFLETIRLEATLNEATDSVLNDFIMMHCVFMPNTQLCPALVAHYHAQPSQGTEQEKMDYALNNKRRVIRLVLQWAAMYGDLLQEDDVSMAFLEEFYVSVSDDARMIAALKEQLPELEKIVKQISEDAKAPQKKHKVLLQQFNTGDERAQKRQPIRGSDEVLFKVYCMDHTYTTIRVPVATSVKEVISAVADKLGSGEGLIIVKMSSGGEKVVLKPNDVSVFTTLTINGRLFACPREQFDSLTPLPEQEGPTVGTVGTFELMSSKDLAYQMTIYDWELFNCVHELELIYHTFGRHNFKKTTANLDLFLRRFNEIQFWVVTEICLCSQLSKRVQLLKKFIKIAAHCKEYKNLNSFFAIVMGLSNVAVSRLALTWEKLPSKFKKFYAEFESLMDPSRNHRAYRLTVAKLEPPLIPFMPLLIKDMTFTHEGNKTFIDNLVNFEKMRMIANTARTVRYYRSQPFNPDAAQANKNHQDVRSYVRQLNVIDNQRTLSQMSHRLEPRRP
# Rap guanine nucleotide exchange factor 3 (Homo sapiens), sequence (O95398 whole entry, looked up): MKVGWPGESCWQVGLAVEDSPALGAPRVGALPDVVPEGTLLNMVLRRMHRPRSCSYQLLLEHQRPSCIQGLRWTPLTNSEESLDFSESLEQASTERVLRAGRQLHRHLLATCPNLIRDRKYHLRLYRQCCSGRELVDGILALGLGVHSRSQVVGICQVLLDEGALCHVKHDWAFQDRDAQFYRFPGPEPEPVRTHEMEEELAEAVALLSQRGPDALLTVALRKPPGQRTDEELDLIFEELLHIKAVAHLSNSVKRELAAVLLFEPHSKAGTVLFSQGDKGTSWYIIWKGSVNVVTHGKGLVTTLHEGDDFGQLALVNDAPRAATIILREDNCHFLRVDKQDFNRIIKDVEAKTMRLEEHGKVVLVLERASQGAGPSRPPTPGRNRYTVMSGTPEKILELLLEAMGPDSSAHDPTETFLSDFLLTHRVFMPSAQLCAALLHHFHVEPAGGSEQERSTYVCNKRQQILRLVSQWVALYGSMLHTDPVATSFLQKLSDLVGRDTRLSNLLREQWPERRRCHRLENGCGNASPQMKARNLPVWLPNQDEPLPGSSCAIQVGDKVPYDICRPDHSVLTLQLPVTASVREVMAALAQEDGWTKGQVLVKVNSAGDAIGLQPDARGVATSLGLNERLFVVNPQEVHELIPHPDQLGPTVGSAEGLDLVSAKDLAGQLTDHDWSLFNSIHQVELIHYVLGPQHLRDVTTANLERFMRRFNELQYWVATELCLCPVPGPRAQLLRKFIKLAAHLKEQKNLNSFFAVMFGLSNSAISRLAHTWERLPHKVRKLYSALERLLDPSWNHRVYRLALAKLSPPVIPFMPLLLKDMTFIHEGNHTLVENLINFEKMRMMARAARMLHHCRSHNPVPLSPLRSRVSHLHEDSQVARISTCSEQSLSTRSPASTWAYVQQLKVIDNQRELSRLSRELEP
# 3',5'-cyclic-AMP phosphodiesterase 4B (Homo sapiens), sequence (Q07343 whole entry, looked up): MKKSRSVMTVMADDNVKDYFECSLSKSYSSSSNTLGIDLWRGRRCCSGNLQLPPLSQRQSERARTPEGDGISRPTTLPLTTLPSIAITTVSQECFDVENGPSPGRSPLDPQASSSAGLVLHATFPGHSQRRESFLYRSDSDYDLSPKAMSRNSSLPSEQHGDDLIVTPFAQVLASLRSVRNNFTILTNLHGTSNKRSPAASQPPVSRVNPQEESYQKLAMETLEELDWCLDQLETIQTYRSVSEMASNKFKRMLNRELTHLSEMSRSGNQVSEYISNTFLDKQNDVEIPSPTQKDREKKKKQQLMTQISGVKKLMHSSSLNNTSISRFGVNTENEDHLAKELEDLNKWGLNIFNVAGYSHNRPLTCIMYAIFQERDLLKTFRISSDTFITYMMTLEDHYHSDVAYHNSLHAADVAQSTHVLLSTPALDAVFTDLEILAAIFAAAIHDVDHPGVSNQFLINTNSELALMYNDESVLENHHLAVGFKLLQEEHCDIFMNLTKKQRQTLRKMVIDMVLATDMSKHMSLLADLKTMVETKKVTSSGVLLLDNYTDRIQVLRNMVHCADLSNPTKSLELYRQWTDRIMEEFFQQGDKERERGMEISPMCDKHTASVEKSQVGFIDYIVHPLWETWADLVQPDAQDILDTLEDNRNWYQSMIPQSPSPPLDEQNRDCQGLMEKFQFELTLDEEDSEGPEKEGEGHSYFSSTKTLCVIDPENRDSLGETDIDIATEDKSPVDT
# Ubiquitin carboxyl-terminal hydrolase 1 (Homo sapiens), sequence (O94782 whole entry, looked up): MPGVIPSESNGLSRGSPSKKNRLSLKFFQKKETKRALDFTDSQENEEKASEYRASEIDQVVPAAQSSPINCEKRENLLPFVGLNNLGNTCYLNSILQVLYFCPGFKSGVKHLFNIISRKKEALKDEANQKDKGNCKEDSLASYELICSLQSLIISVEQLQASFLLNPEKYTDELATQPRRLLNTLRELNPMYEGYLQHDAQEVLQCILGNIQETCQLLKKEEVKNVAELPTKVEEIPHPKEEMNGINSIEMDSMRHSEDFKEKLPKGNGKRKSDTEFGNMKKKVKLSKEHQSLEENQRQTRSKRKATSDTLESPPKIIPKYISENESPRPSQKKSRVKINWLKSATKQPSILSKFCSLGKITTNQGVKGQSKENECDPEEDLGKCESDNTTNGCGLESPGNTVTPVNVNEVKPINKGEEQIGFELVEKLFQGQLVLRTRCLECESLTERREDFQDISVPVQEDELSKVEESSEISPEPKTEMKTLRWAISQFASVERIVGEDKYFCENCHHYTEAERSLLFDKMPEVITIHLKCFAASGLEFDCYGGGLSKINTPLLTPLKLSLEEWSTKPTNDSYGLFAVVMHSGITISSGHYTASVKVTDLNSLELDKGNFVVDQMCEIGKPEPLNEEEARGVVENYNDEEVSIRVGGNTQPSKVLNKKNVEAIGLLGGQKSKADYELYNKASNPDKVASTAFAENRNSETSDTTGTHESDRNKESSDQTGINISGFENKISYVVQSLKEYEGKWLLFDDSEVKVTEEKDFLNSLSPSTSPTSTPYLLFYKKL
# Cytochrome P450 3A4 (Homo sapiens), sequence (P08684 whole entry, looked up): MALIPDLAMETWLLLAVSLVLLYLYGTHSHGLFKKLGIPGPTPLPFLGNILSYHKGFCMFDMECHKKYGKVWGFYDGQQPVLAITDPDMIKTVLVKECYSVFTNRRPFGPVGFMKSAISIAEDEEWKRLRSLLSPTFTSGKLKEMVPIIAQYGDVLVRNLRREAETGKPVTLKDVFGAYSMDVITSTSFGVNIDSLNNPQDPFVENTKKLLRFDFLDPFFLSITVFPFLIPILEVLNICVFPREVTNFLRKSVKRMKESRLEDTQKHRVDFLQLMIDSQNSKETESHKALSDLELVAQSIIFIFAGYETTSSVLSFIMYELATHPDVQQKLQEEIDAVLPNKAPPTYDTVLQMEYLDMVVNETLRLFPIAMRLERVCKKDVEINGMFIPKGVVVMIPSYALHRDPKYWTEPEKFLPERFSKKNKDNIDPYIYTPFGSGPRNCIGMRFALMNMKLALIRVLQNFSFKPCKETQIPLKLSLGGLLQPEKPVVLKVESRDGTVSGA
smiles,measurement,setting,value
CN(C)C(=O)c1ccc(-c2cc[nH]c(=O)c2N)cc1,Potency,[1],inactive
same,Potency,[2],inactive
COc1ccc(C2=Nn3c(nnc3-c3ccccc3F)SC2)cc1OC1CCCC1,Potency,[1],inactive
same,Potency,[2],24.5 µM (active)
NC(=O)C1CCN(c2nc(-c3ccccc3Cl)cs2)CC1,Potency,[1],inactive
same,Potency,[2],inactive
Cc1nc(C)c(-c2ccc3ncnc(NCc4ncc[nH]4)c3c2)s1,Potency,[1],inactive
same,Potency,[2],39.8 µM (active)
COc1cccc(-c2ccc3ncnc(NCc4cccnc4)c3c2)c1,Potency,[3],> 11.4 µM (inactive)
same,"activity change, negative = inhibition",[4],9.62% (inactive)
same,Potency,[5],> 46 µM (inactive)
same,outcome,[6],inactive
same,Potency,[7],inactive
same,Potency,[8],inactive
same,Potency,[9],2.82 µM (active)
same,Potency,[10],2.82 µM (active)
same,Potency,[11],1.58 µM (active)
same,Potency,[12],inactive
same,Potency,[1],inactive
same,Potency,[13],inactive
Cc1ccc(S(=O)(=O)Nc2cc(C(F)(F)F)ccc2C(=O)Nc2nc(-c3ccccc3)cs2)cc1,outcome,[14],inactive
same,Potency,[15],2.96 µM (active)
same,Potency,[1],inactive
same,Potency,[16],4.17 µM (active)
same,Potency,[17],4.17 µM (active)
same,Z-AUC,[18],0.58 (inactive)
same,Z-AUC,[18]; measured here: PEO1 parental Z-AUC,0.184
same,Z-AUC,[18]; measured here: PEO4 Z-AUC,-0.358
O=C(CSc1nnc(-c2cccc(S(=O)(=O)N3CCCC3)c2)n1-c1ccccc1)Nc1ccc(C(=O)O)cc1,Potency,[1],inactive
same,outcome,[19],inactive
same,activation,[20],-2.44% [at 17.1 µM] (inactive)
same,"activity change, negative = inhibition",[21],-11.1% [at 12.7 µM] (inactive)
same,outcome,[22],inactive
